Screen size: about 350,000 compounds; about 31,000 (8.9%) were called active. A call without a number means that no potency is given here. Another 15% or so got no clear call; they are omitted. For the sample, actives were picked, then their nearest neighbours and some compounds at random. Some compounds were tested as several samples or in several runs, with calls that do not always agree. Unmarked numbers belong to inactive results. The call rests on the fitted dose curve; in most records, active means well fitted inhibition curve with a large enough effect; inconclusive means small, poorly fitted or top-dose-only effect; inactive means no such curve, though single readings can be large or run the other way.
These compounds were tested against Histone-lysine N-methyltransferase EHMT2 (Homo sapiens) (UniProt Q96KQ7) (assay: qHTS Assay for Inhibitors of Histone Lysine Methyltransferase G9a). Conditions: G9a H3K9 monomethylation, AlphaScreen, 2 h; series mostly up to 59 µM.
Sequence of Histone-lysine N-methyltransferase EHMT2 (Homo sapiens) (Q96KQ7 913-1193 limits assumed): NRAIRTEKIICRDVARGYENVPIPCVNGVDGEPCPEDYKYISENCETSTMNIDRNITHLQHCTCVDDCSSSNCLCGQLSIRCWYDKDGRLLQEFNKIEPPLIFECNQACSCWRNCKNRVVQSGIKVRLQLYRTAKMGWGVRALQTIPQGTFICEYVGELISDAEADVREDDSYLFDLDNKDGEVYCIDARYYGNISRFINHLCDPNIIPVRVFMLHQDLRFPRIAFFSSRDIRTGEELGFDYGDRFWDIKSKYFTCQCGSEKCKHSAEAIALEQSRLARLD
Procedure, shortened: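 Step 1: enzyme (final 20 nM) with compound, 15 min RT. Step 2: substrate peptide 500 nM and SAM 20 uM, 2 h RT. Step 3: anti-H3K9me1 antibody and AlphaScreen beads, 10 min, then plate read.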
Further: nearly all actives have a fitted effect of over 75% in size.
Potency means the concentration at half of the fitted maximal effect.

Compound | Potency | activity, negative = inhibition
Cc1cc(C)nc(NS(=O)(=O)c2ccc(N/C=C\C(=O)c3cccs3)cc2)n1 | 50.1 µM (active) | –
Cc1cccnc1NC(=O)CSc1nnc(COc2ccc(C(C)C)cc2)n1C | inactive | –
CC1(C)CC(CCC(=O)Nc2ccccc2Cl)C(=O)O1 (centres undefined) | inactive | –
COc1ccccc1/C=C/C1=NC(=C\N(C)C)/C(=O)O1 | inactive | –
COc1cc(/C=C(\C#N)c2nc3ccccc3[nH]2)ccc1O | 39.8 µM (active) | –
Cc1noc(C)c1C(=O)OCC(=O)/C=C1\N(C)c2ccccc2C1(C)C | inactive | –
CC1CCCC(NC(=O)c2cc(-c3ccncc3)nc3ccccc23)C1C (centres undefined) | inactive | –
CCOc1ccc(/C=C(\C#N)c2nc3ccccc3c(=O)[nH]2)cc1OC | inactive | –
CCOCCCNC(=S)Nc1ccc2nc(N3CCN(CC)CC3)cc(C)c2c1 | 31.6 µM (active) | –
CC(C)c1nc2ccc(C(=O)O)cc2[nH]1 | inactive | –
C=CCn1c(SCc2cccc(F)c2)nc2cc(C(=O)N3CCC(C(N)=O)CC3)ccc2c1=O | inactive | –
CCc1cc(-c2n[nH]c(=S)n2CC(C)C)cs1 | 1.78 µM (active) | –
Cc1cc(C)n(CCNS(=O)(=O)c2ccc(Cl)cc2)n1 | – | -7.54% [at 0.501 µM]
Cc1ccc2nc(-c3ccncc3)cc(C(=O)Nc3ccc4c(c3)OCCO4)c2c1 | inactive | –
Cc1ccccc1C1=NC(C(F)(F)F)(C(F)(F)F)c2c(n(-c3ccc(F)cc3)c(=O)[nH]c2=O)N1 | inactive | –
COCCn1cnnc1SCC(=O)Nc1cccc(S(=O)(=O)N2CCCCC2)c1 | – | -9.19% [at 12.7 µM]
O=C(COc1ccccc1[N+](=O)[O-])N/N=C/c1ccc[nH]1 | inactive | –
COC(=O)c1cc(C(=O)OC)cc(N2C(=O)CC(N3CCN(c4ccccc4)CC3)C2=O)c1 (centres undefined) | 15.8 µM (active) | –
O=C(NC1CCCCC1)C1c2ccccc2C(=O)N1Cc1ccco1 (centres undefined) | inactive | –
CCOC(=O)c1c(NC(=O)CSc2nnc(CNc3ccc(C)cc3C)o2)sc(C)c1C | inactive | –
COc1cc(/C=C2/C(=O)ON=C2C)ccc1OCc1cccc(F)c1 | 50.1 µM (active) | –
O=C(CN1CCN(S(=O)(=O)c2cccc(Cl)c2)CC1)N1CCCCC1 | – | 6.11% [at 12.7 µM]
O=C(N/N=C\c1cc2c(cc1Cl)OCO2)c1ccc(Br)s1 | inactive | –
CC(=O)Nc1ccc(S(=O)(=O)N2CCN(c3ccccc3)CC2)cc1 | inactive | –

Compound | Potency | activity, negative = inhibition
Cc1cc(C(=O)N/N=C\C(Br)=C\c2ccccc2)c(C)o1 | inactive | –
Cc1ccc(Cl)cc1N1CCN(C(=O)c2cn(C)c3ccc(S(=O)(=O)N(C)C4CCCCC4)cc3c2=O)CC1 | inactive | –
CCCN(CC1CC1)C(=S)NC(=O)c1ccccc1Br | inactive | –
Cc1ccc(C(=O)Nc2ccn(C)n2)cc1 | – | 0.254% [at 12.7 µM]
COc1cccc(NC(=O)Cn2c(=O)cc(C)c3c(C)nn(-c4cccc(F)c4)c32)c1 | inactive | –
CCCC(=O)Nc1ccc2oc(-c3ccc(O)c(Br)c3)nc2c1 | inactive | –
CCn1c2ccccc2c2cc(NC(=O)COc3ccc(C)cc3C)ccc21 | inactive | –
CN1CCN(S(=O)(=O)c2ccc(Nc3ccc(F)cc3)nc2)CC1 | inactive | –
CCc1ccccc1NC(=O)Cc1ccc(NC(=O)N2CCCCc3ccccc32)cc1 | inactive | –
O=C(CSCc1ccccc1)Nc1ccccc1 | – | 2.25% [at 2.33 µM]
CCCCC(CC)CNC(=O)CCCCn1c(=O)[nH]c2ccsc2c1=O (centres undefined) | inactive | –
Cc1ccc(N(CC(=O)NCc2ccc(Cl)cc2)S(=O)(=O)N(C)C)cc1 | inactive | –
CNC(=O)NC(=O)CSc1nnc(-c2ccc(F)cc2)n1CC1CCCO1 (centres undefined) | inactive | –
CCCCOc1ccc(NC(=O)c2cc3c(n(-c4ccc(Cl)cc4)c2=O)CCCC3=O)cc1 | inactive | –
CCNS(=O)(=O)c1ccc(NC(=O)CSc2nc(-c3ccco3)cc(C(F)(F)F)n2)cc1 | inactive | –
COc1ccc(-c2onc(C)c2C)cc1S(=O)(=O)NCc1cccs1 | inactive | –
O=C(c1ccc(OC2CCN(Cc3ccccn3)CC2)cc1)N1CCCCCC1 | inactive | –
COc1ccc(NC(=O)NCc2ccc3c(c2)OCO3)c(OC)c1 | – | 123% [at 102 µM]
COc1ccc(Cc2nnc(NC(=O)c3ccc(OC)cc3OC)s2)cc1 | – | -7.06% [at 0.501 µM]
CCn1cc(CN2CCN(CC(C)(C)C)C(CCO)C2)c2ccccc21 (centres undefined) | 50.1 µM (active) | –
CN(C)CCOc1ccc(Cl)cc1C(C)(C)C | 8.91 µM (active) | –
Cn1nc(-c2ccccc2)c2cc([N+](=O)[O-])ccc21 | inactive | –
CCCc1nc2c(C)cc(-c3nc4ccccc4n3C)cc2n1Cc1ccc(-c2ccccc2C(=O)O)cc1 | 4.47 µM (active) | -43.4% [at 2.33 µM]
CCOc1ccc(C2CC(=O)c3c([nH]c(C(=O)OCc4ccccc4)c3C)C2)cc1 (centres undefined) | inactive | –

Compound | Potency | activity, negative = inhibition
Cc1cccc(OCC(=O)N(Cc2ccc(C(C)C)cc2)Cc2ccco2)c1C | inactive | –
O=C(CC1CCCCC1)NCc1ccccc1 | inactive | –
CC1=C(C(=O)Nc2ccccc2Cl)C(c2cccs2)n2ncnc2N1 (centres undefined) | inactive | –
CCc1ccc(S(=O)(=O)c2nnn3c2nc(N2CCN(CC)CC2)c2sccc23)cc1 | inactive | –
Cc1ccc2nnn(Cc3cccc(C(C)(C)C)c3O)c2c1 | – | 15.4% [at 2.33 µM]
O=C(c1ccc(Cl)cc1)n1nc(-c2cccnc2)nc1NCc1ccc(F)cc1 | inactive | –
O=C(CCn1c(=O)c2sccc2n(Cc2ccc(F)cc2)c1=O)NCc1ccc2c(c1)OCO2 | inactive | –
COc1cc(NC(=S)N2CCCC(C)C2)cc(OC)c1OC (centres undefined) | 50.1 µM (active) | –
Cc1ccc2cccc(NC(=O)c3ccc(OC(C)C)cc3)c2n1 | inactive | –
CO/N=C/c1ccc(N2CCN(C(=O)c3cccc(Cl)c3)CC2)c([N+](=O)[O-])c1 | 14.1 µM (active) | –
Cc1cc2oc(=O)cc(CN3CCN(Cc4ccccc4)CC3)c2cc1C | inactive | –
O=C(OCc1ccc([N+](=O)[O-])cc1)c1ccccn1 | inactive | –
CCn1c(CSCc2c(Cl)cccc2Cl)n[nH]c1=S | 2.82 µM (active) | –
O=C(/C=C/c1ccccc1)N1CCN(Cc2cc(=O)n3nc(-c4ccccc4F)sc3n2)CC1 | inactive | –
Cn1c(=N)n(CC(O)c2ccccc2)c2ccccc21 (centres undefined) | inactive | –
Cc1ccc(C)c(NC(=O)c2ccc3nccnc3c2)c1 | inactive | –
COc1ccc(C(=O)NNC(=S)NC(=O)c2ccccc2)cc1 | 22.4 µM (active) | –
Cc1ccccc1C(OCC(O)CN1CCCCC1CCO)c1ccccc1 (centres undefined) | – | -22.8% [at 102 µM]
CCCCn1c(=S)[nH]c2ccccc2c1=O | inactive | –
N#Cc1c(N)n(CCOC(=O)c2ccc(Cl)cc2)c2nc3ccccc3nc12 | inactive | –
CC(=O)N1CCN(c2ccc(NCc3ccc(C(C)C)cc3)cc2)CC1 | 14.1 µM (active) | –
CC(C)(C)OC(=O)N/N=C/c1cn(-c2ccccc2)nc1-c1cccnc1 | – | 3.66% [at 102 µM]
CCCCOC(=O)c1ccc(N2C(=O)CC(N3CCN(C/C=C/c4ccccc4)CC3)C2=O)cc1 (centres undefined) | inactive | –
CN(CC#CCC(c1ccccc1)c1ccccc1)C(C)(C)C | inactive | –

Compound | Potency | activity, negative = inhibition
Cc1ccccc1NC(=S)NNC(=O)c1cccc(Br)c1 | inactive | –
CC(C)(C)C(=O)NCCCNc1ccc([N+](=O)[O-])cc1 | inactive | –
Cc1cc(SCC(=O)c2ccccc2)nc(SCC(=O)c2ccccc2)n1 | inactive | –
CCOC(=O)C1(Cc2ccccc2C)CCCN(C(=O)CN2C(=O)CSC2=O)C1 (centres undefined) | inactive | –
O=C(Nc1cc(Cl)ccc1N1CCOCC1)c1ccc(N2CCCC2=O)cc1 | inactive | –
Cc1nc2ccc(S(=O)(=O)NC(C(=O)NCc3ccccc3Cl)C(C)C)cc2s1 (centres undefined) | inactive | –
CCOC(=O)c1ccccc1NC(=O)CSc1nc2ccccc2c(=O)[nH]1 | inactive | –
Cc1ccc(C2NC(C(=O)O)CS2)cc1 (centres undefined) | 31.6 µM (active) | –
CCOCCCNC(=O)c1cn(CC)c2ccc(S(=O)(=O)N3CCc4ccccc4C3)cc2c1=O | inactive | –
O=C(/C=C/c1ccc(Cl)c([N+](=O)[O-])c1)c1cccnc1 | 39.8 µM (active) | –
COc1ccc(C)cc1N(C)C(=O)c1c(C)oc2ncnc(N3CCOCC3)c12 | inactive | –
Cc1ccccc1N1CC(C(=O)Nc2ccc(S(=O)(=O)N3CCCC3)cc2)CC1=O (centres undefined) | – | 20.1% [at 2.33 µM]
COc1cc(/C=N/Nc2nn3cnnc3c3ccccc23)cc(OC)c1OC | inactive | –
O=C(Nc1ccccc1C(=O)N1CCCCC1)c1ccco1 | – | 6.04% [at 102 µM]
CC1=CC2=NC(=O)/C(=C/c3coc4ccccc4c3=O)C(=N)N2O1 | 44.7 µM (active) | –
CS(=O)(=O)c1ccc(-c2nnn(CC(=O)Nc3ccc4c(c3)OCCO4)n2)cc1 | inactive | –
O=C(CNC(=O)C(c1ccccc1)c1ccccc1)N/N=C\c1ccc2c(c1)OCO2 | inactive | –
CS(=O)(=O)N1CCc2nc(-c3ccccc3)sc2C1 | inactive | –
CCOC(=O)c1ccc(NC(=O)C2CC(=O)N(c3ccc(C(C)C)cc3)C2)cc1 (centres undefined) | inactive | –
O=C(c1ccc(S(=O)(=O)N2CCCC2)cc1)N1CCN(c2ccccc2F)CC1 | inactive | –
CCn1nnnc1SCC(=O)Nc1ccc(N(C)C)cc1 | 28.2 µM (active) | –

— PubChem BioAssay AID504332 (National Center for Advancing Translational Sciences (NCATS), 2011)
